The source of these data is article PMC8384837, “Expanding the binding specificity for RNA recognition by a PUF domain”.

What all share (assay): yeast three-hybrid, YBZ-1, SC-Leu-His + 0.5 mM 3-AT, 4 days
Holding throughout (conditions): tags: N-Gal4 AD-HA kept; label: inside an RPR1-promoter hybrid RNA with tandem MS2 sites; ssRNA

One assay has as its target PUM1 PUF domain R5-KHS (Homo sapiens, UniProt Q14671 828-1176, C1007K;R1008H;Q1011S). A digest of the protocol:
(§1)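 The interaction score is the log change in how often each variant appears, from input to selection. Frequencies came from PCR-amplified, Illumina-sequenced repeat regions of Pumilio-1 PUF domain libraries grown in strain YBZ-1 (LexA–MS2 coat fusion, HIS3 reporter) alongside matching RNA elements. Input plates were SC-Leu and selection plates were SC-Leu-His + 0.5 mM 3-AT, each for four days, and the log2 calculation used a pseudocount of 1 where a variant was absent.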

The next assay addresses PUM1 PUF domain R4-ANL (Homo sapiens, UniProt Q14671 828-1176, N971A;H972N;Q975L). A digest of the protocol: as §1
The next assay deals with PUM1 PUF domain R4-SPR (Homo sapiens, UniProt Q14671 828-1176, N971S;H972P;Q975R). An outline of the steps:
as §1

The target in a further assay is PUM1 PUF domain R4-WGS (Homo sapiens, UniProt Q14671 828-1176, N971W;H972G;Q975S). An outline of the steps: as §1
The target of a further assay is PUM1 PUF domain R4-AQY (Homo sapiens, UniProt Q14671 828-1176, N971A;H972Q;Q975Y). An outline of the steps:
as §1

In another assay the target is PUM1 PUF domain R4-AYP (Homo sapiens, UniProt Q14671 828-1176, N971A;H972Y;Q975P). An outline of the steps:
as §1

For another assay, the target named is PUM1 PUF domain R8-FFK (Homo sapiens, UniProt Q14671 828-1176, N1122F;Y1123F;Q1126K). A digest of the protocol: as §1
The target of a further assay is PUM1 PUF domain R7-LST (Homo sapiens, UniProt Q14671 828-1176, S1079L;N1080S;E1083T). An outline of the steps: as §1
The target in another assay is PUM1 PUF domain R5-NPR (Homo sapiens, UniProt Q14671 828-1176, C1007N;R1008P;Q1011R). An outline of the steps: as §1
The next assay has as its target PUM1 PUF domain R5-CGR (Homo sapiens, UniProt Q14671 828-1176, R1008G;Q1011R). A digest of the protocol:
as §1

Chain of PUM1 PUF domain R8-FFK (Q14671 828-1176 N1122F/Y1123F/Q1126K): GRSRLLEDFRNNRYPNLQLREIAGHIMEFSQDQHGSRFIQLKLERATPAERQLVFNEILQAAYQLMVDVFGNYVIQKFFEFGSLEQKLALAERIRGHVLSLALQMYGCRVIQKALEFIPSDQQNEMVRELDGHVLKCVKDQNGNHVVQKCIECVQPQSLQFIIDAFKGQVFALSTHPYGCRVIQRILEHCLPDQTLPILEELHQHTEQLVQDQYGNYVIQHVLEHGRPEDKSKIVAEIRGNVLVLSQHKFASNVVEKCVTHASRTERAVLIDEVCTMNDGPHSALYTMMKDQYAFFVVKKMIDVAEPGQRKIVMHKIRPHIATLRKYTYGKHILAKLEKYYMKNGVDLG
Chain of PUM1 PUF domain R7-LST (Q14671 828-1176 S1079L/N1080S/E1083T): as the sequence (Q14671 828-1176 N1122F/Y1123F/Q1126K) above, with S252L, N253S, E256T, F295N, F296Y, K299Q counted along it
Chain of PUM1 PUF domain R5-CGR (Q14671 828-1176 R1008G/Q1011R): as the sequence (Q14671 828-1176 N1122F/Y1123F/Q1126K) above, with R181G, Q184R, F295N, F296Y, K299Q counted along it

As for “GGCUAGAACUAGUGGAUCCCCCGGCGCCCGGCGGCUCGAGCCCGGGUAAGUGUGAAUAGUCUGCAUGCCGCCGGGCGCCAUGCCUGCAGGUCGACUCUAGAAAACAUG”, in the assay with PUM1 PUF domain R5-KHS, the binding signal was 2.1 log2 enrichment (interaction score).

On to “GGCUAGAACUAGUGGAUCCCCCGGCGCCCGGCGGCUCGAGCCCGGGUAAGUGUAUAUAGUCUGCAUGCCGCCGGGCGCCAUGCCUGCAGGUCGACUCUAGAAAACAUG”, for which the binding signal with PUM1 PUF domain R4-ANL is 2.71 log2 enrichment (interaction score); with PUM1 PUF domain R4-SPR it was 3.12 log2 enrichment (interaction score); in the assay with PUM1 PUF domain R4-WGS, 5.21 log2 enrichment (interaction score).

For “GGCUAGAACUAGUGGAUCCCCCGGCGCCCGGCGGCUCGAGCCCGGGUAAGUGUAAAUAGUCUGCAUGCCGCCGGGCGCCAUGCCUGCAGGUCGACUCUAGAAAACAUG”, the binding signal with PUM1 PUF domain R5-KHS is 2.33 log2 enrichment (interaction score); with PUM1 PUF domain R4-AQY, 3.35 log2 enrichment (interaction score); in the assay with PUM1 PUF domain R4-AYP it was 7.85 log2 enrichment (interaction score); with PUM1 PUF domain R4-WGS, 3.11 log2 enrichment (interaction score).

On to “GGCUAGAACUAGUGGAUCCCCCGGCGCCCGGCGGCUCGAGCCCGGGUAAGCGUAAAUAGUCUGCAUGCCGCCGGGCGCCAUGCCUGCAGGUCGACUCUAGAAAACAUG”, for which the binding signal in the assay with PUM1 PUF domain R8-FFK was 3.27 log2 enrichment (interaction score).

For the sequence “GGCUAGAACUAGUGGAUCCCCCGGCGCCCGGCGGCUCGAGCCCGGGUAAGUUUAAAUAGUCUGCAUGCCGCCGGGCGCCAUGCCUGCAGGUCGACUCUAGAAAACAUG”, in the assay with PUM1 PUF domain R7-LST, the binding signal was 3.64 log2 enrichment (interaction score).

“GGCUAGAACUAGUGGAUCCCCCGGCGCCCGGCGGCUCGAGCCCGGGUAAGUGUUAAUAGUCUGCAUGCCGCCGGGCGCCAUGCCUGCAGGUCGACUCUAGAAAACAUG”: the binding signal with PUM1 PUF domain R5-KHS is 6.04 log2 enrichment (interaction score); with PUM1 PUF domain R5-NPR it was 4.1 log2 enrichment (interaction score).

In the case of “GGCUAGAACUAGUGGAUCCCCCGGCGCCCGGCGGCUCGAGCCCGGGUAAGUGUCAAUAGUCUGCAUGCCGCCGGGCGCCAUGCCUGCAGGUCGACUCUAGAAAACAUG”, the figures for the binding signal with PUM1 PUF domain R5-KHS, with PUM1 PUF domain R5-CGR and in the assay with PUM1 PUF domain R5-NPR were 4.98 log2 enrichment (interaction score), 4.13 log2 enrichment (interaction score) and 4.07 log2 enrichment (interaction score), respectively.

For the sequence “GGCUAGAACUAGUGGAUCCCCCGGCGCCCGGCGGCUCGAGCCCGGGUAAGUGUACAUAGUCUGCAUGCCGCCGGGCGCCAUGCCUGCAGGUCGACUCUAGAAAACAUG”, the binding signal with PUM1 PUF domain R4-ANL was 1.38 log2 enrichment (interaction score); in the assay with PUM1 PUF domain R4-SPR it was 2.73 log2 enrichment (interaction score); in the assay with PUM1 PUF domain R4-WGS, 2.86 log2 enrichment (interaction score).
